These results are taken from the supplement of paper PMC10849652.

Of roughly 7,900 targets only a part is listed; those with a hit were picked by preference. About 0.6% of all pairs of compound and target were hits. A number with no mark means an inactive call.

Chain of UniProt P68402 (P68402 whole entry, looked up): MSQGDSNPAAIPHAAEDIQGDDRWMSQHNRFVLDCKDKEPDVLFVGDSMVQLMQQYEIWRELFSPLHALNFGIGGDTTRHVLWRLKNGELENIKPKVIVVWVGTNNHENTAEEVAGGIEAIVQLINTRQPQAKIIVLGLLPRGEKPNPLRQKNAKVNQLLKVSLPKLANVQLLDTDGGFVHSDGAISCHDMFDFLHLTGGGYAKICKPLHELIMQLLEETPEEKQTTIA
Chain of UniProt P84157 (P84157 whole entry, looked up): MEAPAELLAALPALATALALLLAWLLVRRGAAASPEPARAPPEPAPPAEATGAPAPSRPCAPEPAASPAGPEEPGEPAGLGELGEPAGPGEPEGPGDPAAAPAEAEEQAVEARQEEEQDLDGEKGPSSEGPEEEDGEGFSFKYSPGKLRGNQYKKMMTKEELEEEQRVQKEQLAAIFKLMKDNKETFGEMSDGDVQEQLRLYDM
Chain of UniProt P22059 (P22059 whole entry, looked up): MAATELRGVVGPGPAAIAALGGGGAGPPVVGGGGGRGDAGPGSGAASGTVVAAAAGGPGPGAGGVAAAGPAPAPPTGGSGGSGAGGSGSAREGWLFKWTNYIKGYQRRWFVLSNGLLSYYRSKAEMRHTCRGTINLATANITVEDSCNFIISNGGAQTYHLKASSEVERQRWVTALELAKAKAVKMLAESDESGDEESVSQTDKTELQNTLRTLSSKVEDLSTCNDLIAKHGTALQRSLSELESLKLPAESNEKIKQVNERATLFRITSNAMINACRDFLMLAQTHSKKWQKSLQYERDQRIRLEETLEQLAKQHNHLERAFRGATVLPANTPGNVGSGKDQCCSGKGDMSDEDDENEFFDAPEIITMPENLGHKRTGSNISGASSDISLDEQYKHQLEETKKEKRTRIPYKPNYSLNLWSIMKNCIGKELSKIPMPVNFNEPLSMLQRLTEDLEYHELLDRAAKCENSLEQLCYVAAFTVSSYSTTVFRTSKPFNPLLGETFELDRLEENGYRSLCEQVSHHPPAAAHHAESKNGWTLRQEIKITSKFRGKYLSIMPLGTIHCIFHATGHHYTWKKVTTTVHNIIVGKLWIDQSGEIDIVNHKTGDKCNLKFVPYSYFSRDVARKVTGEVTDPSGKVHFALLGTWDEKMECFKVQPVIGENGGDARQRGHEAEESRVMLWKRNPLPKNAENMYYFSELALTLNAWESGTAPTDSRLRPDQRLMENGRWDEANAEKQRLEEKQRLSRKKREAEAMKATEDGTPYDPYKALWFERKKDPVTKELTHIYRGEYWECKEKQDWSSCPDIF
Chain of UniProt P17568 (P17568 whole entry, looked up): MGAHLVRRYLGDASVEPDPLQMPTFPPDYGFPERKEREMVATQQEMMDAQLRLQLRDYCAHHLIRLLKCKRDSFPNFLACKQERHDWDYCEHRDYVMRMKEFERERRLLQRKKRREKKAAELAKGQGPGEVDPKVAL
Chain of UniProt Q9NRP0 (Q9NRP0 whole entry, looked up): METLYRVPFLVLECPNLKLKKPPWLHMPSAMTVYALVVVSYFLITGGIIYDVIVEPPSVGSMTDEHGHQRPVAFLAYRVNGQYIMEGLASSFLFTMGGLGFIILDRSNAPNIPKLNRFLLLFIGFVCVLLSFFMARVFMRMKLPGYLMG
Chain of UniProt P57740 (P57740 whole entry, looked up): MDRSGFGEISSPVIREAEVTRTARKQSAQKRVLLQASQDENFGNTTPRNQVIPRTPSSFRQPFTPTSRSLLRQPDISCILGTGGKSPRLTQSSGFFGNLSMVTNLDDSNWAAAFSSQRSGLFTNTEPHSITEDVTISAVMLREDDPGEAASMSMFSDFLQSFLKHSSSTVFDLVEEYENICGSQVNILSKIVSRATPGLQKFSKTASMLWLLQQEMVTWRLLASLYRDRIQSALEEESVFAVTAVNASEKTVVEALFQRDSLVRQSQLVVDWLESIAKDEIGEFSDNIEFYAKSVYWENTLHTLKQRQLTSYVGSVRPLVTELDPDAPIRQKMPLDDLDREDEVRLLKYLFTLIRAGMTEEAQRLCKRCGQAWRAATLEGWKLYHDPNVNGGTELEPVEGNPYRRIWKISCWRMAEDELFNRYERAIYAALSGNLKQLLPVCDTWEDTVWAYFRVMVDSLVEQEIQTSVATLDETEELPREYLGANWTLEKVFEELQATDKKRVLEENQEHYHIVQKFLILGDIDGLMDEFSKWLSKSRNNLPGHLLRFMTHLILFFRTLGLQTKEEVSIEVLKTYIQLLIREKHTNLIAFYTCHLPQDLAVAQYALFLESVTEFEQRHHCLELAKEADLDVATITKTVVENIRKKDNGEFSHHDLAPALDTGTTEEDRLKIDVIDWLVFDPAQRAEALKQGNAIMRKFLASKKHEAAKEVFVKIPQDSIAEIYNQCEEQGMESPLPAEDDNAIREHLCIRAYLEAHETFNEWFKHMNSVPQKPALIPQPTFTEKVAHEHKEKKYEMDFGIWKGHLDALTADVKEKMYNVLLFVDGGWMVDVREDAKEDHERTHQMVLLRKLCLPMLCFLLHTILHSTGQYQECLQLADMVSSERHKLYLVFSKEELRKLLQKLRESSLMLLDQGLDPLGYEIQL
Chain of UniProt P20585 (P20585 whole entry, looked up): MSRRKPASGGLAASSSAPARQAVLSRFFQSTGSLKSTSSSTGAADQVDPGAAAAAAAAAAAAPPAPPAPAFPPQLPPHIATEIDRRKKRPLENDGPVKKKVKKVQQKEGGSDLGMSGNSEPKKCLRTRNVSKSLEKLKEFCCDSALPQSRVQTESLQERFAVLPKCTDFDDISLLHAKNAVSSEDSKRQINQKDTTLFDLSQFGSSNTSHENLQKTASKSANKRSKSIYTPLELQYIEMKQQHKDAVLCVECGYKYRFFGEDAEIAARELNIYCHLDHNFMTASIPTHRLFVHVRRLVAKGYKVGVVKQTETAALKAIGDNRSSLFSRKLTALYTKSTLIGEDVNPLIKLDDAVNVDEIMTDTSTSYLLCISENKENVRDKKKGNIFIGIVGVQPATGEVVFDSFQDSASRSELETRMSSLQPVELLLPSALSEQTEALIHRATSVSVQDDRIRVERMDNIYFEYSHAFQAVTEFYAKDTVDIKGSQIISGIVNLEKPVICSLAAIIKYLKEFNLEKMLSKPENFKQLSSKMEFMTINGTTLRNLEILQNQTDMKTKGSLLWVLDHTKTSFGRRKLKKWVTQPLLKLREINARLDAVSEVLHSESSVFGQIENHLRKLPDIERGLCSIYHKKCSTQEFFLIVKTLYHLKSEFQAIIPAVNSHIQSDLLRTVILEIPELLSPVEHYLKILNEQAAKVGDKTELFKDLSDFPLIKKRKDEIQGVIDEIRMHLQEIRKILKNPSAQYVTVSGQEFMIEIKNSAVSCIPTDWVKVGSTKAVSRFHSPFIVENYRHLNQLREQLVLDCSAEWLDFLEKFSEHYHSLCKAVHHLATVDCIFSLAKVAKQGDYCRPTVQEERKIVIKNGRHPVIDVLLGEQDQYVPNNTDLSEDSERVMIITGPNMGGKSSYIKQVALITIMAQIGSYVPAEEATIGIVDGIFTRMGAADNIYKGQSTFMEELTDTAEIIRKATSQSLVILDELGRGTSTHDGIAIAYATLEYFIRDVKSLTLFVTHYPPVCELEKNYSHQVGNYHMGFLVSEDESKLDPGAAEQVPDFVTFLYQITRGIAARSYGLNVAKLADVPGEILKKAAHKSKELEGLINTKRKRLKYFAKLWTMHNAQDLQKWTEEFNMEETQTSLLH
Chain of UniProt Q15014 (Q15014 whole entry, looked up): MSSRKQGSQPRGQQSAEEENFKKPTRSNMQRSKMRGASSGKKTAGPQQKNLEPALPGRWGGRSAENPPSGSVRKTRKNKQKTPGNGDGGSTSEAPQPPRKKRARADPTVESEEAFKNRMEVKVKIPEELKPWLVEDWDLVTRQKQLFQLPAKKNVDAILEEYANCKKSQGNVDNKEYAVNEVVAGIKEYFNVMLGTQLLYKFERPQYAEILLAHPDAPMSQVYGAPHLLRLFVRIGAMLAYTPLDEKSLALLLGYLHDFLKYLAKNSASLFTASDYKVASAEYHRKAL
Chain of UniProt Q7L1V2 (Q7L1V2 whole entry, looked up): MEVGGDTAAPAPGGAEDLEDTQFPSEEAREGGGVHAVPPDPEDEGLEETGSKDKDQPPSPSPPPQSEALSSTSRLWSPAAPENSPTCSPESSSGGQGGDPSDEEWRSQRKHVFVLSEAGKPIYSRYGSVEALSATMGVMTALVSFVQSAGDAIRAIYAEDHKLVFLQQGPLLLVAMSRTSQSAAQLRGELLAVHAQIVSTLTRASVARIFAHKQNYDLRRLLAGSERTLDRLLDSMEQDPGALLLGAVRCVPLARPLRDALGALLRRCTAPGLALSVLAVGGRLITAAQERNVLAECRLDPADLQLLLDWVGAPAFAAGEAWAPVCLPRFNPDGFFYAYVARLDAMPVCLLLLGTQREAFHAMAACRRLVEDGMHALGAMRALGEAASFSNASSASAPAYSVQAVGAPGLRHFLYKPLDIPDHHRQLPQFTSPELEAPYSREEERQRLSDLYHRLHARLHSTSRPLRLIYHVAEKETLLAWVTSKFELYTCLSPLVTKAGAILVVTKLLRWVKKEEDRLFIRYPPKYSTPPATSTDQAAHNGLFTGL
Chain of UniProt Q9BRA0 (Q9BRA0 whole entry, looked up): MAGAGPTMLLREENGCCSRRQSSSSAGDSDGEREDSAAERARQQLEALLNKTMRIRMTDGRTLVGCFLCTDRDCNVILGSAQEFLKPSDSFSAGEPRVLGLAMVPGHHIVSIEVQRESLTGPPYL
Chain of UniProt Q8N6M0 (Q8N6M0 whole entry, looked up): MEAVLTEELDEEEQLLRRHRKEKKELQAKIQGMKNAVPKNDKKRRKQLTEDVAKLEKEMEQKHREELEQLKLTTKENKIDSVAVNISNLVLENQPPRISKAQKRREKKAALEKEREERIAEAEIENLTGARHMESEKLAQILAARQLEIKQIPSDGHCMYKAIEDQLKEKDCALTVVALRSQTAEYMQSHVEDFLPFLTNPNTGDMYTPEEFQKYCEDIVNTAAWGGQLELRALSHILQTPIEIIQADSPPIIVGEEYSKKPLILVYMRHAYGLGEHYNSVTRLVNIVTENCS

Compound in the first experiment: CC1=CC=C(C=C1)SC2=C3C=C(SC3=CN=C2)C(=O)N
Description: log2 fold change, soluble protein after heating vs DMSO (PISA); higher = thermal stabilisation; K562 cells, 10 uM, 30 min; active = over 0.2 and 3.5 SD of the protein, either way, in both replicates (recomputed). In outline:
(§1)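 Aliquots of K562 cells (2×10^6 cells/mL) treated with 10 μM compound for 30 min were heated for 3 min over 48°C-58°C. After pooling and extraction in PBS with 0.5% NP-40 at 4°C, soluble protein from a 21,000xg, 90 min spin was quantified by TMTpro 16plex LC-MS/MS with channel sums equalised. Thermal stability is expressed against control samples, from duplicates, as a log2 fold change.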
Turning to MORF4L2 (UniProt Q15014), the log2 fold change was -0.015.

Regarding MRPL46 (UniProt Q9H2W6), the log2 fold change is -0.009.

As to NCKAP1 isoform 2 (UniProt Q9Y2A7), the log2 fold change was 0.004.

Regarding MSTO1 (UniProt Q9BUK6), the log2 fold change is -0.02.

Take MSH3 (UniProt P20585): the log2 fold change is 0.021.

As for NANS (UniProt Q9NR45), the log2 fold change is 0.035.

With OSTC (UniProt Q9NRP0), the log2 fold change was 0.047.

Regarding NCOR1 (UniProt O75376), the log2 fold change is -0.195.

For the target MRPS21 (UniProt P82921), the log2 fold change was 0.215.

As for NISCH (UniProt Q9Y2I1), the log2 fold change is -0.054.

Consider NUP85 (UniProt Q9BW27), for which the log2 fold change is 0.102.

As to MPHOSPH10 (UniProt O00566), the log2 fold change is -0.031.

With NOP58 (UniProt Q9Y2X3), the log2 fold change was -0.058.

Take MRPS26 (UniProt Q9BYN8): the log2 fold change was 0.002.

MRPS24 (UniProt Q96EL2): the log2 fold change was 0.047.

For MON1B (UniProt Q7L1V2), the log2 fold change is 0.071.

On to OSBP (UniProt P22059), for which the log2 fold change was -0.028.

On to MINK1 (UniProt Q8N4C8), for which the log2 fold change was -0.003.

MRPS9 (UniProt P82933): the log2 fold change is -0.029.

Consider NR2C2 isoform 2 (UniProt P49116), for which the log2 fold change was 0.114.

NUP107 (UniProt P57740): the log2 fold change was 0.117.

As for PAFAH1B2 (UniProt P68402), the log2 fold change is -0.106.

Turning to MXRA7 (UniProt P84157), the log2 fold change is 0.038.

Turning to NOP53 (UniProt Q9NZM5), the log2 fold change is -0.073.

Take MRPS25 (UniProt P82663): the log2 fold change is 0.085.

As to MND1 (UniProt Q9BWT6), the log2 fold change was 0.

As to OTUD6B (UniProt Q8N6M0), the log2 fold change was 0.124.

On to NDUFB8 (UniProt O95169), for which the log2 fold change is 0.023.

On to OXSR1 (UniProt O95747), for which the log2 fold change is 0.014.

NOL7 (UniProt Q9UMY1): the log2 fold change was -0.048.

Regarding MRPL34 (UniProt Q9BQ48), the log2 fold change was 0.019.

Turning to MT-ATP6 (UniProt P00846), the log2 fold change was 0.008.

For MRPS35 (UniProt P82673), the log2 fold change is -0.04.

On to NECTIN2 (UniProt Q92692), for which the log2 fold change was 0.037.

For the target NAA38 isoform 2 (UniProt Q9BRA0), the log2 fold change was 0.018.

Turning to NPC1 (UniProt O15118), the log2 fold change is 0.006.

Regarding NOSIP (UniProt Q9Y314), the log2 fold change was 0.032.

For NDUFB7 (UniProt P17568), the log2 fold change is 0.063.

In the case of PACS1 (UniProt Q6VY07), the log2 fold change is -0.021.

Compound in another experiment: CC1=NC(=CC=C1)C2=C(N=C(N2)C(C)(C)C)C3=CC4=NC=CN=C4C=C3
The experiment is described as above. In outline: as §1
Turning to MORF4L2 (UniProt Q15014), the log2 fold change is -0.083.

As for MRPL46 (UniProt Q9H2W6), the log2 fold change is -0.064.

For the target NCKAP1 isoform 2 (UniProt Q9Y2A7), the log2 fold change is 0.033.

On to MSTO1 (UniProt Q9BUK6), for which the log2 fold change was 0.024.

For the target MSH3 (UniProt P20585), the log2 fold change was -0.101.

With NANS (UniProt Q9NR45), the log2 fold change is 0.007.

As for OSTC (UniProt Q9NRP0), the log2 fold change is 0.058.

Regarding NCOR1 (UniProt O75376), the log2 fold change is 0.101.

Take MRPS21 (UniProt P82921): the log2 fold change was 0.107.

As for NISCH (UniProt Q9Y2I1), the log2 fold change was -0.018.

For the target NUP85 (UniProt Q9BW27), the log2 fold change was -0.001.

For the target MPHOSPH10 (UniProt O00566), the log2 fold change was -0.079.

Regarding NOP58 (UniProt Q9Y2X3), the log2 fold change is -0.073.

MRPS26 (UniProt Q9BYN8): the log2 fold change is -0.03.

For the target MRPS24 (UniProt Q96EL2), the log2 fold change was -0.003.

As for MON1B (UniProt Q7L1V2), the log2 fold change was 0.019.

As to OSBP (UniProt P22059), the log2 fold change was 0.022.

For the target MINK1 (UniProt Q8N4C8), the log2 fold change was 0.029.

Take MRPS9 (UniProt P82933): the log2 fold change was 0.02.

As to NR2C2 isoform 2 (UniProt P49116), the log2 fold change is -0.034.

With NUP107 (UniProt P57740), the log2 fold change was 0.012.

Consider PAFAH1B2 (UniProt P68402), for which the log2 fold change was -0.046.

With MXRA7 (UniProt P84157), the log2 fold change is 0.011.

As for NOP53 (UniProt Q9NZM5), the log2 fold change was -0.163.

Turning to MRPS25 (UniProt P82663), the log2 fold change is 0.078.

For the target MND1 (UniProt Q9BWT6), the log2 fold change was 0.025.

For the target OTUD6B (UniProt Q8N6M0), the log2 fold change is 0.007.

In the case of NDUFB8 (UniProt O95169), the log2 fold change was 0.024.

Consider OXSR1 (UniProt O95747), for which the log2 fold change is 0.004.

With NOL7 (UniProt Q9UMY1), the log2 fold change was -0.193.

In the case of MRPL34 (UniProt Q9BQ48), the log2 fold change is -0.052.

With MT-ATP6 (UniProt P00846), the log2 fold change is 0.026.

As for MRPS35 (UniProt P82673), the log2 fold change was -0.007.

Consider NECTIN2 (UniProt Q92692), for which the log2 fold change was -0.049.

NAA38 isoform 2 (UniProt Q9BRA0): the log2 fold change was -0.044.

Consider NPC1 (UniProt O15118), for which the log2 fold change was 0.066.

As to NOSIP (UniProt Q9Y314), the log2 fold change is 0.012.

Consider NDUFB7 (UniProt P17568), for which the log2 fold change was 0.027.

As for PACS1 (UniProt Q6VY07), the log2 fold change is 0.087.
